Inconclusive results are not listed. Active and inactive are the calls of the source. Calls follow the shape of the full dose curve.
molecular target: Peroxisome proliferator-activated receptor delta (Homo sapiens) (UniProt Q03181); assay: qHTS assay to identify small molecule agonists of the peroxisome proliferator-activated receptor delta (PPARd) signaling pathway (AID 743212); conditions: HEK293H PPARd-UAS-bla, beta-lactamase FRET ratio, 17 h; series mostly up to 62.6 µM; activation: at the top concentration
Sequence (Q03181 whole entry, looked up): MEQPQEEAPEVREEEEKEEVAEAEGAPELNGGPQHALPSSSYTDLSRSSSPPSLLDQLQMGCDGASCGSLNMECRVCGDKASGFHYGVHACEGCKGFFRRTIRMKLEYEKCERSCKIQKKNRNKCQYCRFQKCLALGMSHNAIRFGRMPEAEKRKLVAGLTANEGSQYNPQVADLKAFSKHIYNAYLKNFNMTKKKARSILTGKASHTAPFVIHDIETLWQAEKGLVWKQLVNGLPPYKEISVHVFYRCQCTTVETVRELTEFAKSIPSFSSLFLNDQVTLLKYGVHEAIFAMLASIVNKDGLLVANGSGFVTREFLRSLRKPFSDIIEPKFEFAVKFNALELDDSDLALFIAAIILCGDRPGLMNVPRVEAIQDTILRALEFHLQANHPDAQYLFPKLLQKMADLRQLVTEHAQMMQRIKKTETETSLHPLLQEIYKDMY
Excerpt: U.S. Tox21 Program National Center for Advancing Translational Sciences [NCATS] NIH Chemical Genomics Center [NCGC] U.S. Environmental Protection Agency [EPA] National Institutes of Environmental Health Sciences [NIEHS] National Toxicology Program [NTP] U.S. Food and Drug Administration [FDA] Tox21 Assay Overview: The peroxisome proliferator-activated receptors (PPARs) are lipid-activated transcription factors of the nuclear receptor superfamily with three distinct subtypes namely PPAR alpha, PPAR delta (PPARd) and PPAR gamma. All these subtypes heterodimerizes with Retinoid X receptor (RXR) and have different physiological functions. […] To identify the compounds that activate PPAR-delta signaling, GeneBLAzer PPAR delta UAS-bla HEK293H cell line (Invitrogen, Carlsbad, CA, USA) containing a beta-lactamase reporter gene under the control of an Upstream Activator Sequence (UAS) was used to screen the Tox21 compound library.
Tox21 Assay Protocol Summary: PPARd-bla cells were dispensed at 3000 cells/6uL/well in 1536-well black wall/clear bottom plates using a Multidrop Combi (Thermo Fisher Scientific, Waltham, MA) dispenser. After the assay plates were incubated at 37 C and 5% CO2 for 5 h, 23 nL of compounds dissolved in DMSO, positive controls or DMSO only was transferred to the assay plate by a Pintool station (Kalypsys, San Diego, CA). The assay plates were incubated at 37C for 17 h. After 1 uL of LiveBLAzerTM B/G FRET substrate was added using a Bioraptr Flying Reagent Dispenser (FRD) workstation (Beckman Coulter, Indianapolis, IN, USA), the plates were incubated at room temperature for 2 h, and fluorescence intensity was measured by an Envision plate reader (PerkinElmer, Shelton, CT).
% is scaled to controls: 0 for no effect and ±100 for the full control effect.

SMILES | activation
O=S(=O)(Cl)c1c(Cl)cccc1Cl | 1.11% (inactive)
NC(=O)c1ccccc1[N+](=O)[O-] | -0.561% [at 81.1 µM] (inactive)
O=C(/C=C/c1ccc([N+](=O)[O-])cc1)c1ccccc1 | -9.87% (inactive)
CC(C)c1ccc(C(=O)N=C(N)N)cc1S(C)(=O)=O | 1.99% (inactive)
CCC(=O)OCc1ccc(OC)cc1 | 1.28% (inactive)
CC(=O)NNC(C)=O | -0.843% [at 81.1 µM] (inactive)
O=C(Oc1ccccc1)c1ccc2ccccc2c1O | 1.08% (inactive)
CCOCCC(=O)OCC | 1.08% [at 81.1 µM] (inactive)
CC(C)(O)CCc1ccccc1 | -0.49% (inactive)
Cc1ccc(N(CC2=NCCN2)c2cccc(O)c2)cc1 | 0.0585% (inactive)
CSCC[C@H](NC(=O)[C@H](Cc1c[nH]c2ccccc12)NC(=O)CCNC(=O)OC(C)(C)C)C(=O)N[C@@H](CC(=O)O)C(=O)N[C@@H](Cc1ccccc1)C(N)=O | 5.84% (inactive)
CCCCCCCC(=O)OCCCCCC | 1.94% (inactive)
O=C(Nc1ccc(C(=O)O)c(O)c1)c1ccccc1 | -1.49% (inactive)
CC1=CC[C@@H]2C[C@H]1C2(C)C | 0.18% [at 13.2 µM] (inactive)
COC1CCC=CO1 (stereo not given) | 1.93% [at 81.1 µM] (inactive)
O=NN(CCCl)C(=O)NCCCl | -0.952% (inactive)
Cc1ccc(Cl)cc1N | -0.0979% [at 81.1 µM] (inactive)
CN1C(CSCC(F)(F)F)Nc2cc(Cl)c(S(N)(=O)=O)cc2S1(=O)=O (stereo not given) | -0.119% (inactive)
Nc1c(Cl)cc(Cl)cc1[N+](=O)[O-] | -0.0717% (inactive)
O=C(O)CCC(=O)OC[C@@H](NC(=O)C(Cl)Cl)[C@H](O)c1ccc([N+](=O)[O-])cc1 | 2.58% (inactive)

SMILES | activation
CCCOC(=O)c1c(Cl)c(Cl)c(Cl)c(Cl)c1C(=O)OCCC | -1.74% (inactive)
O=C(O)CO | 3.06% (inactive)
CCCCC(CC)COS(=O)(=O)O (stereo not given) | -1.71% (inactive)
CCOC(=O)C(C)O (stereo not given) | 0.644% [at 81.1 µM] (inactive)
CCN(Cc1cccc(S(=O)(=O)O)c1)c1ccc(C(=C2C=CC(=[N+](CC)Cc3cccc(S(=O)(=O)O)c3)C=C2)c2ccc(O)cc2S(=O)(=O)[O-])cc1 | 2.53% (inactive)
COc1cc(S(=O)(=O)Nc2ccccc2)c(OC)cc1N | -0.125% (inactive)
C/C(C=O)=C\c1ccccc1 | 1.72% (inactive)
O=C(O)CN1C(=O)c2cccc3cccc(c23)C1=O | 0.298% (inactive)
Oc1cccc2[nH]ccc12 | -0.827% (inactive)
CC(C)(C)CCCCCCOC(=O)c1ccccc1C(=O)OCCCCCCC(C)(C)C | 0.455% (inactive)
C=CCOC(=O)COCCC(C)C | 5.32% (inactive)
CC(=O)NCCO | 3.44% (inactive)
CCc1ccc(C)cc1 | 2.26% (inactive)
Nc1cccc2c(N)cccc12 | 9.3% [at 81.1 µM] (inactive)
COC(=O)c1sccc1S(N)(=O)=O | -1.46% (inactive)
CC(C)c1ccc(C#N)cc1 | 1.83% (inactive)
O=C(O)c1ccc(O)cc1O | 0.81% [at 81.1 µM] (inactive)
CC1C(C)(C)C2=C(C(=O)CCC2)C1(C)C (stereo not given) | -0.473% (inactive)
c1ccc(CNc2ncnc3c2ncn3C2CCCCO2)cc1 (stereo not given) | 0.801% (inactive)
CC/C=C\C/C=C\C/C=C\CCCCCCCC(=O)OCC | 3.71% [at 81.1 µM] (inactive)

From PubChem BioAssay (Tox21)
